# Experimental data reported in PubChem BioAssay (EPA / NIEHS).
# Inconclusive results are not listed. Calls of active or inactive are those of the source. The calls were made as follows, unless noted: active = hit-call score of the fitted dose curve at least 0.9, where 1 is the maximum; inactive = score below 0.9.
# Assays:
# [1] = read-out: succinate dehydrogenase complex iron sulfur subunit B (SDHB), SDHB (gene 6390); assay: LTEA_HepaRG_SDHB: Life Technologies and Expression Analysis (LTEA) Assay for succinate dehydrogenase complex iron sulfur subunit B (SDHB) using HepaRG (AID 2283528); conditions: mRNA level, 48 h; actives raise or lower the signal
# Summary of the method: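 HepaRG cells (~100,000/well, plated 48 h) exposed in duplicate for 48 h in serum-free induction medium to 8-point half-log series from 100 uM in 0.5% DMSO; mRNA by qRT-PCR normalised to ACTB, GAPDH, POLR2A; bidirectional fit versus DMSO.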
# [2] = read-out: Signal transducer and activator of transcription 3 (Homo sapiens) (UniProt P40763); assay: LTEA_HepaRG_STAT3: Life Technologies and Expression Analysis (LTEA) Assay for Signal transducer and activator of transcription (STAT3) using HepaRG (AID 2283529); conditions: mRNA level, 48 h; actives raise or lower the signal
# Summary of the method: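 Differentiated HepaRG cells, serum-free induction medium, dosed 48 h in duplicate, 8 half-log concentrations from 100 uM in 0.5% DMSO. STAT3 mRNA by qRT-PCR, normalised to ACTB, GAPDH, POLR2A; bidirectional fit versus DMSO.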
# [3] = read-out: solute carrier (SLCO1B1), SLCO1B1 (gene 10599); assay: LTEA_HepaRG_SLCO1B1: Life Technologies and Expression Analysis (LTEA) Assay for solute carrier (SLCO1B1) using HepaRG (AID 2283530); conditions: mRNA level, 48 h; actives raise or lower the signal
# Summary of the method: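 Differentiated human HepaRG cells, plated 48 h, switched to serum-free induction medium and exposed in duplicate for 48 h to 8 half-log concentrations (top 100 uM) in 0.5% DMSO. SLCO1B1 mRNA by TaqMan qRT-PCR, normalized to ACTB/GAPDH/POLR2A.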
# [4] = read-out: sulfotransferase 2A1 (SULT2A1), SULT2A1 (gene 6822); assay: LTEA_HepaRG_SULT2A1: Life Technologies and Expression Analysis (LTEA) Assay for sulfotransferase 2A1 (SULT2A1) using HepaRG (AID 2283531); conditions: mRNA level, 48 h; actives raise or lower the signal
# Summary of the method: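 Differentiated human HepaRG cells in serum-free induction medium were exposed for 48 h to eight half-log concentrations (top 100 uM, 0.5% DMSO). SULT2A1 mRNA was measured by qRT-PCR, normalized to ACTB, GAPDH and POLR2A, and fitted bidirectionally against DMSO.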
# [5] = read-out: Transforming Growth Factor (TGFA), TGFA (gene 7039); assay: LTEA_HepaRG_TGFA: Life Technologies and Expression Analysis (LTEA) Assay for Transforming Growth Factor (TGFA) using HepaRG (AID 2283532); conditions: mRNA level, 48 h; actives raise or lower the signal
# Summary of the method: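 Differentiated HepaRG cells exposed 48 hours in serum-free induction medium, 0.5% DMSO vehicle, 8-point half-log series from 100 uM, in duplicate. TGFA mRNA by TaqMan qRT-PCR, normalised to ACTB, GAPDH, POLR2A; bidirectional fit versus DMSO.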
# [6] = read-out: Transforming Growth Factor (TGFB1), TGFB1 (gene 7040); assay: LTEA_HepaRG_TGFB1: Life Technologies and Expression Analysis (LTEA) Assay for Transforming Growth Factor (TGFB1) Transporter using HepaRG (AID 2283533); conditions: mRNA level, 48 h; actives raise or lower the signal
# Summary of the method: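 Differentiated human HepaRG cells in serum-free induction medium were exposed in duplicate for 48 h to eight concentrations (top 100 uM, half-log steps, 0.5% DMSO). TGFB1 mRNA was quantified by qRT-PCR, normalized to ACTB, GAPDH, POLR2A, and fitted bidirectionally against DMSO.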
# TIMP1, TIMP1 (gene 7076) = assay: LTEA_HepaRG_TIMP1: Life Technologies and Expression Analysis (LTEA) Assay for TIMP1 using HepaRG (AID 2283534); conditions: mRNA level, 48 h; actives raise or lower the signal;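 also: TaqMan qRT-PCR signal normalized to ACTB GAPDH and POLR2A housekeeping genes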
# Summary of the method: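 Differentiated human HepaRG cells in serum-free induction medium were exposed 48 h to chemicals (8 half-log concentrations, top 100 uM, 0.5% DMSO). TIMP1 mRNA was quantified by TaqMan qRT-PCR, normalized to ACTB/GAPDH/POLR2A; bidirectional fit versus DMSO.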
# [7] = read-out: Tumor necrosis factor receptor 1 (TNFRSF1A), TNFRSF1A (gene 7132); assay: LTEA_HepaRG_TNFRSF1A: Life Technologies and Expression Analysis (LTEA) Assay for Tumor necrosis factor receptor 1 (TNFRSF1A) using HepaRG (AID 2283535); conditions: mRNA level, 48 h; actives raise or lower the signal
# Summary of the method: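 Differentiated human HepaRG cells were exposed in duplicate for 48 h in serum-free induction medium to eight concentrations (top 100 uM, half-log steps, 0.5% DMSO). TNFRSF1A mRNA was quantified by qRT-PCR, normalized to ACTB, GAPDH and POLR2A, then fitted bidirectionally against DMSO.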
# [8] = read-out: Thyroid Hormone Responsive (THRSP), THRSP (gene 7069); assay: LTEA_HepaRG_THRSP: Life Technologies and Expression Analysis (LTEA) Assay for Thyroid Hormone Responsive (THRSP) using HepaRG (AID 2283536); conditions: mRNA level, 48 h; actives raise or lower the signal
# Summary of the method: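 Differentiated HepaRG cells treated 48 h in serum-free induction medium with 8 half-log concentrations up to 100 uM (0.5% DMSO), duplicates. THRSP mRNA by TaqMan qRT-PCR normalised to ACTB, GAPDH, POLR2A; bidirectional fit versus DMSO.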
# [9] = read-out: Cellular tumor antigen p53 (Homo sapiens) (UniProt P04637); assay: LTEA_HepaRG_TP53: Life Technologies and Expression Analysis (LTEA) Assay for Tumor Protein P53 (TP53) using HepaRG (AID 2283537); conditions: mRNA level, 48 h; actives raise or lower the signal
# Summary of the method: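 Differentiated HepaRG cells in serum-free induction medium exposed 48 h in duplicate to 8 half-log concentrations, top 100 uM, 0.5% DMSO. TP53 mRNA by TaqMan qRT-PCR (Fluidigm), normalized to ACTB, GAPDH, POLR2A; fitted bidirectionally versus DMSO.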
# [10] = read-out: UDP glucuronosyltransferase (UGT1A1), UGT1A1 (gene 54658); assay: LTEA_HepaRG_UGT1A1: Life Technologies and Expression Analysis (LTEA) Assay for UDP glucuronosyltransferase (UGT1A1) using HepaRG (AID 2283538); conditions: mRNA level, 48 h; actives raise or lower the signal
# Summary of the method: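 Readout is UGT1A1 transcript level by qRT-PCR, normalized to three housekeeping genes, after 48 h chemical treatment of HepaRG cells. Concentrations ran from 100 uM down in half-log steps with 0.5% DMSO, and gain or loss relative to DMSO was fitted.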
# [11] = read-out: UDP glucuronosyltransferase (UGT1A6), UGT1A6 (gene 54578); assay: LTEA_HepaRG_UGT1A6: Life Technologies and Expression Analysis (LTEA) Assay for UDP glucuronosyltransferase (UGT1A6) using HepaRG (AID 2283539); conditions: mRNA level, 48 h; actives raise or lower the signal
# Summary of the method: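 Human HepaRG cells were dosed for 48 h in serum-free induction medium with 0.5% DMSO vehicle, eight-point half-log series from 100 uM, in duplicate. UGT1A6 mRNA was measured by qRT-PCR, normalized to ACTB, GAPDH, POLR2A, and fitted bidirectionally against DMSO.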
# [12] = LTEA_HepaRG_LDH_cytotoxicity: Cytotoxicity Assessment in the Life Technologies and Expression Analysis (LTEA) Assay (AID 2283563; active = hit-call score of the fitted dose curve at least 0.9, where 1 is the maximum)
# Summary of the method: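 Differentiated human HepaRG cells, plated 48 h beforehand, were switched to serum-free induction medium and exposed for 48 h to eight half-log concentrations (top 100 uM) in 0.5% DMSO. LDH was measured in spent medium; activity was fitted relative to DMSO vehicle.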
# [13] = TOX21_p53_BLA_p2_viability: Viability Assessment in the Tox21 HCT-116 p53 Agonism Beta-lactamase Assay, Phase 2 (AID 2283591; active = hit-call score of the fitted dose curve at least 0.9, where 1 is the maximum;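 also: compound exposure lasted 16 h at 37 °C; actives lower the ATP signal meaning cytotoxicity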)
# Summary of the method: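 HCT116 p53-bla cells, 4000/well, dosed after 5 h plating (217-fold dilution of DMSO stocks) and incubated 16 h at 37C. Viability taken as cellular ATP by CellTiter-Glo luminescence after 30 min RT; signal loss marks cytotoxicity.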
# [14] = molecular target: Cellular tumor antigen p53 (Homo sapiens) (UniProt P04637); assay: TOX21_p53_BLA_p2_ratio: Tox21 HCT-116 p53 Agonism Beta-lactamase Assay, Ratio, Phase 2 (AID 2283592; active = hit-call score of the fitted dose curve at least 0.9, where 1 is the maximum)
# Cellular tumor antigen p53 (Homo sapiens), sequence (P04637 whole entry, looked up): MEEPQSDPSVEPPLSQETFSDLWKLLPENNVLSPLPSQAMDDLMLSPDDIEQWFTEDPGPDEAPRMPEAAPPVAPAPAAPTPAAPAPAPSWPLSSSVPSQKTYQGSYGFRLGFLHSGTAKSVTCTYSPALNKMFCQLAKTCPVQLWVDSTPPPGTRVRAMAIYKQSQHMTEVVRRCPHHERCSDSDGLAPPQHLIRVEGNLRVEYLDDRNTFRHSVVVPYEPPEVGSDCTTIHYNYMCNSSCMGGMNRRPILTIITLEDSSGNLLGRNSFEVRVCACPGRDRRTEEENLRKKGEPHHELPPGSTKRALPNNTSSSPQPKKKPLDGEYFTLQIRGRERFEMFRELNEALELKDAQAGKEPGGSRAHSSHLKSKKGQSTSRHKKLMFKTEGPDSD
# Summary of the method: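 HCT116 cells carrying a p53-responsive beta-lactamase reporter were plated, incubated 5 h at 37C, then dosed with compounds in DMSO (217-fold dilution) for 16 h. CCF4-AM substrate was added for 2 h at room temperature; the 460/530 nm emission ratio gave gain-of-signal activity relative to DMSO.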
# [15] = TOX21_p53_BLA_p3_viability: Viability Assessment in the Tox21 HCT-116 p53 Agonism Beta-lactamase Assay, Phase 3 (AID 2283593; active = hit-call score of the fitted dose curve at least 0.9, where 1 is the maximum;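 also: cells exposed to compound for 16 h before reading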)
# Summary of the method: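 HCT116 cells, 4000/well, dosed 5 h after plating by pin transfer (217-fold dilution from DMSO stock) and incubated 16 h at 37C, 5% CO2. Viability read as ATP luminescence with CellTiter-Glo after 30 min at room temperature.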
# [16] = TOX21_p53_BLA_p4_viability: Viability Assessment in the Tox21 HCT-116 p53 Agonism Beta-lactamase Assay, Phase 4 (AID 2283597; active = hit-call score of the fitted dose curve at least 0.9, where 1 is the maximum;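 also: hits lower the luminescence signal meaning cytotoxicity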)
# Summary of the method: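 HCT116 p53-bla cells (4000/well) rested 5 h at 37C, then received compounds in DMSO (217-fold dilution) for 16 h at 37C, 5% CO2. CellTiter-Glo was added after the CCF4-AM read, and luminescence was read after 30 min at room temperature.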
# [17] = read-out: X-box binding protein 1 (XBP1), XBP1 (gene 7494); assay: LTEA_HepaRG_XBP1: Life Technologies and Expression Analysis (LTEA) Assay for X-box binding protein 1 (XBP1) using HepaRG (AID 2283540); conditions: mRNA level, 48 h; actives raise or lower the signal
# Summary of the method: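 Differentiated human HepaRG cells in serum-free induction medium were exposed in duplicate for 48 h to eight half-log concentrations up to 100 uM in 0.5% DMSO. XBP1 mRNA was quantified by qRT-PCR, normalised to ACTB, GAPDH and POLR2A, with bidirectional fitting against DMSO.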
# [18] = ATG_XTT_Cytotoxicity: Cytotoxicity Assessment in the Attagene TRANS-FACTORIAL HepG2 Assay (AID 2283584; active = hit-call score of the fitted dose curve at least 0.9, where 1 is the maximum)
# Summary of the method: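 HepG2 human liver cells, transiently transfected with multiple GAL4-UAS reporter units, were dosed and read at 24 h by XTT as cell number. Loss of signal was fitted relative to DMSO negative control baseline.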
# [19] = molecular target: Cellular tumor antigen p53 (Homo sapiens) (UniProt P04637); assay: TOX21_p53_BLA_p3_ratio: Tox21 HCT-116 p53 Agonism Beta-lactamase Assay, Ratio, Phase 3 (AID 2283596; active = hit-call score of the fitted dose curve at least 0.9, where 1 is the maximum)
# Summary of the method: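 HCT116 p53-bla cells (4000/well) given compound in DMSO (217-fold dilution) after 5 h, incubated 16 h at 37C. CCF4-AM substrate 2 h at room temperature; 460/530 nm emission ratio, gain fitted against DMSO.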
# Signal transducer and activator of transcription 3 (Homo sapiens), sequence (P40763 whole entry, looked up): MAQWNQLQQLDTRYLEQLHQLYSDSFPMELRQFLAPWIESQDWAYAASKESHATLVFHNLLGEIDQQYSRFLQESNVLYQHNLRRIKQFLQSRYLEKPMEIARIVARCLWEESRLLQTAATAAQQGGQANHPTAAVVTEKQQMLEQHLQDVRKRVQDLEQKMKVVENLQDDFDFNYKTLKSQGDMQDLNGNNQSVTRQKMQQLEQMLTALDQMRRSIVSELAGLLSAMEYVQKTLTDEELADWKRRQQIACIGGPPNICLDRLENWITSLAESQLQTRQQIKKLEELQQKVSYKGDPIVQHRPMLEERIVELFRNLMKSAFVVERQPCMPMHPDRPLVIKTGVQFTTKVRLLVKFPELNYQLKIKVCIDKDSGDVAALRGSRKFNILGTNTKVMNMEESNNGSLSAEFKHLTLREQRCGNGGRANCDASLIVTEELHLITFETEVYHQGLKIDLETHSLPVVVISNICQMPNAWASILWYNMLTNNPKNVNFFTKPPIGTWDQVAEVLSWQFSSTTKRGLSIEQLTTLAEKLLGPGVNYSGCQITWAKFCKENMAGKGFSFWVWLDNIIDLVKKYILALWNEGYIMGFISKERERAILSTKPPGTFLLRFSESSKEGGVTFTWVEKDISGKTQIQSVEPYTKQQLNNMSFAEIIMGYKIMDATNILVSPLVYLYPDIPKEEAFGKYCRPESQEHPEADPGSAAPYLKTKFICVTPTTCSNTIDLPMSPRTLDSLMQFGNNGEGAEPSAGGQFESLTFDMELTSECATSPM
smiles,measurement,setting,value
OCC(CO)n1cnc(-c2ccc(F)cc2)c1-c1ccnc(Oc2ccccc2)n1,outcome,[1],inactive
same,outcome,[2],inactive
same,outcome,[3],inactive
same,outcome,[4],inactive
same,outcome,[5],inactive
same,outcome,[6],inactive
same,outcome,"TIMP1, TIMP1 (gene 7076)",inactive
same,outcome,[7],inactive
same,outcome,[8],inactive
same,outcome,[9],inactive
same,AC50,[10],24.9 µM (active)
same,outcome,[11],inactive
same,outcome,[12],inactive
same,outcome,[13],inactive
same,outcome,[14],inactive
same,outcome,[15],inactive
same,outcome,[16],inactive
CCCC[C@H]1CN(CC2CCOCC2)C(=O)OC12CCN(C1(C)CCN(C(=O)c3c(C)ncnc3C)CC1)CC2,outcome,[1],inactive
same,outcome,[2],inactive
same,outcome,[3],inactive
same,outcome,[4],inactive
same,outcome,[5],inactive
same,outcome,[6],inactive
same,outcome,"TIMP1, TIMP1 (gene 7076)",inactive
same,outcome,[7],inactive
same,outcome,[8],inactive
same,outcome,[9],inactive
same,outcome,[10],inactive
same,outcome,[11],inactive
same,outcome,[17],inactive
same,outcome,[12],inactive
same,outcome,[18],inactive
same,outcome,[14],inactive
same,outcome,[15],inactive
same,outcome,[19],inactive
same,outcome,[16],inactive
CCCCc1nc2cccnc2n1Cc1ccc(-c2ccccc2-c2nnn[nH]2)cc1,outcome,[1],inactive
same,outcome,[2],inactive
same,outcome,[3],inactive
same,outcome,[4],inactive
same,outcome,[5],inactive
same,outcome,[6],inactive
same,outcome,"TIMP1, TIMP1 (gene 7076)",inactive
same,outcome,[7],inactive
same,AC50,[8],35.5 µM (active)
same,outcome,[9],inactive
same,AC50,[10],18.8 µM (active)
same,outcome,[11],inactive
same,outcome,[17],inactive
same,outcome,[12],inactive
same,outcome,[18],inactive
same,outcome,[13],inactive
same,outcome,[14],inactive
same,outcome,[19],inactive
